In assay [1] the target is ATP-dependent translocase ABCB1 (Homo sapiens) (UniProt P08183). Briefly: P-glycoprotein substrate transport blockade – cell-based (AID 377; in the data active = fluorescence slope change above about 50%). Conditions: MDR1-expressing cells, fluorescent substrate accumulation slope; stronger effect = higher value; concentration not given here.
Assay [2] in a line: blockers of polyQ-driven CASP3 activation – cell-based (AID 1583). Conditions: polyglutamine-induced caspase-3 activation, cell assay; stronger effect = higher value;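 tested at 10 µM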.
The nature of assay [3]: restoration of touch response, mutant HTT neurons – whole organism, C. elegans mechanosensory neurons, N-terminal huntingtin (AID 1599). The settings on record: C. elegans polyQ-huntingtin mechanosensory neurons, stronger effect = higher value.
A short description of assay [4]: glutamate transport activators, MN-1 cells, MN-1 cell line (AID 1612).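 Note: tested at 1 µM final; 0% = mean of DMSO vehicle wells on each plate; positive means more glutamate uptake than control and negative means less.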 Conditions: MN-1 motor neuron cells, stronger effect = higher value.
Assay [5] in a line: GFP-Q80 aggregate reduction, neuronal-like cells, cell-based, NGF-treated PC12, GFPQ80 (AID 1614).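 Note: lower means fewer inclusions and 0 means no inclusions at all.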 The settings on record: PC12 NGF-treated GFP-polyQ80 inclusion reduction.
A short description of assay [6]: 75Q-TubH aggregate inhibition, S. cerevisiae, yeast (AID 1616). The settings on record: S. cerevisiae 75Q-TubH polyglutamine aggregation suppression; stronger effect = higher value.
Assay [7] can be described thus: compounds altering circadian rhythm period length – cell-based, LOPAC library, luminescence reporter (AID 2774).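 Note: values are relative to mean of DMSO wells on each plate.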 Conditions: circadian reporter cells, at 7 µM, actives lie on both sides.
Assay [8] concerns Hepatitis C virus NS3 helicase. Briefly: blockers of NS3h binding to ssDNA – biochemical, fluorescence polarization, LOPAC1280 library, primary screen (AID 687035; in the data active = inhibition above about 37%). Conditions: Purified HCV NS3 helicase, Cy5-dT15 ssDNA binding fluorescence polarization; stronger effect = higher value; concentration not given here. On the technique in general: In fluorescence polarisation assays a small probe gives low polarisation when free and higher when bound to something large.

The nature of assay [9]: compounds altering Cy5-DNA-NS3h complex signal – biochemical, LOPAC1280, artefact control for HCV NS3 helicase inhibitor project (AID 687037). Conditions: Cy5-DNA-NS3h complex fluorescence interference counterscreen.
Assay [10] deals with Aerobactin synthetase IucA (Klebsiella pneumoniae, hypervirulent). Kind of assay: biochemical IucA inhibition screen of LOPAC library by absorbance (AID 1346212).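 Note: 100% = no compound wells and 0% = no enzyme wells.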 Conditions: IucA enzyme assay, absorbance (OD) readout; stronger effect = lower value;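 tested at 8 µM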.
A short description of assay [11]: blockers of cellular phospholipid synthesis – cell-based, LOPAC library, screen 4, primary screen (AID 1347384). The settings on record: animal cells, phospholipid biosynthesis inhibition screen; at 10 µM.
Assay [12] can be described thus: compounds altering viability of human ES cells (AID 493140).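 Note: cells exposed to compounds for four days before counting.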 Conditions: human embryonic stem cell survival screen; stronger effect = higher value.
Assay [13] is described as follows: modulation of C. elegans fzo-1 (AID 1259413).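 Note: fzo-1 mutant C. elegans worms in liquid wells.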 Conditions: C. elegans fzo-1 modulator screen, mean read-out; stronger effect = higher value.
The next assay relates to F380Y. Briefly: BK channel mutant inhibitors and activators – cell-based, U2OS BacMam, thallium flux, beta subunits, selectivity assay, profiling panel (AID 1259406;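 active = thallium flux through the channel raised or lowered by more than 3 SD from vehicle-only wells, actives on both sides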;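 note: initial slope of Thallos dye fluorescence rise after thallium is added; log ratio against the mean of 0.3% DMSO vehicle wells on the same plate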). The settings on record: U2OS BacMam BK variants, at 30 µM.
A further assay relates to F380Y/beta2Delta. The assay is described as above. The settings on record: U2OS BacMam BK variants, at 30 µM.
In assay [14] the target is Calcium-activated potassium channel subunit alpha-1 (Homo sapiens) + Leucine-rich repeat-containing protein 26 (Homo sapiens) (UniProt Q12791+Q2I0M4). Described as above. The settings on record: U2OS BacMam BK variants, F380Y/Slo1WT/gamma1, at 30 µM.
Sequence of Calcium-activated potassium channel subunit alpha-1 (Homo sapiens) + Leucine-rich repeat-containing protein 26 (Homo sapiens) (Q2I0M4 whole entry, looked up, one chain of several): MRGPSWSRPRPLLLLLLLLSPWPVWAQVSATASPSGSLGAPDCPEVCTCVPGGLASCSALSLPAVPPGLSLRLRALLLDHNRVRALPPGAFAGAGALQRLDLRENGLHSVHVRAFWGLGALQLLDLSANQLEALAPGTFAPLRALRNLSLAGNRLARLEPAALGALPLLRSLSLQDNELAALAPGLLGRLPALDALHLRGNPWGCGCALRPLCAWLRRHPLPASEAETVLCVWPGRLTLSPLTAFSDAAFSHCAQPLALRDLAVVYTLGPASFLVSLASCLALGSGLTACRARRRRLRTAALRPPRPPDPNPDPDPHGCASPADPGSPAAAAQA
For the next assay, the system named is R275C. The description is as above. The settings on record: U2OS BacMam BK variants, at 30 µM.
The next assay concerns R275C/beta1. Described as above. The settings on record: U2OS BacMam BK variants, at 30 µM.
A further assay deals with R275C/beta2Delta. The description is as above. The settings on record: U2OS BacMam BK variants, at 30 µM.
A further assay has as its system R275C/Slo1WT/beta2. Described as above. Conditions: U2OS BacMam BK variants, at 30 µM.

Structures are written as SMILES. Records with an inconclusive call do not appear. For some of these results: Results with a measured potency or affinity are listed apart. Calls of active or inactive are those of the source. Unless noted, the rule behind the calls is not given here.

Sequence of ATP-dependent translocase ABCB1 (Homo sapiens) (P08183 whole entry, looked up): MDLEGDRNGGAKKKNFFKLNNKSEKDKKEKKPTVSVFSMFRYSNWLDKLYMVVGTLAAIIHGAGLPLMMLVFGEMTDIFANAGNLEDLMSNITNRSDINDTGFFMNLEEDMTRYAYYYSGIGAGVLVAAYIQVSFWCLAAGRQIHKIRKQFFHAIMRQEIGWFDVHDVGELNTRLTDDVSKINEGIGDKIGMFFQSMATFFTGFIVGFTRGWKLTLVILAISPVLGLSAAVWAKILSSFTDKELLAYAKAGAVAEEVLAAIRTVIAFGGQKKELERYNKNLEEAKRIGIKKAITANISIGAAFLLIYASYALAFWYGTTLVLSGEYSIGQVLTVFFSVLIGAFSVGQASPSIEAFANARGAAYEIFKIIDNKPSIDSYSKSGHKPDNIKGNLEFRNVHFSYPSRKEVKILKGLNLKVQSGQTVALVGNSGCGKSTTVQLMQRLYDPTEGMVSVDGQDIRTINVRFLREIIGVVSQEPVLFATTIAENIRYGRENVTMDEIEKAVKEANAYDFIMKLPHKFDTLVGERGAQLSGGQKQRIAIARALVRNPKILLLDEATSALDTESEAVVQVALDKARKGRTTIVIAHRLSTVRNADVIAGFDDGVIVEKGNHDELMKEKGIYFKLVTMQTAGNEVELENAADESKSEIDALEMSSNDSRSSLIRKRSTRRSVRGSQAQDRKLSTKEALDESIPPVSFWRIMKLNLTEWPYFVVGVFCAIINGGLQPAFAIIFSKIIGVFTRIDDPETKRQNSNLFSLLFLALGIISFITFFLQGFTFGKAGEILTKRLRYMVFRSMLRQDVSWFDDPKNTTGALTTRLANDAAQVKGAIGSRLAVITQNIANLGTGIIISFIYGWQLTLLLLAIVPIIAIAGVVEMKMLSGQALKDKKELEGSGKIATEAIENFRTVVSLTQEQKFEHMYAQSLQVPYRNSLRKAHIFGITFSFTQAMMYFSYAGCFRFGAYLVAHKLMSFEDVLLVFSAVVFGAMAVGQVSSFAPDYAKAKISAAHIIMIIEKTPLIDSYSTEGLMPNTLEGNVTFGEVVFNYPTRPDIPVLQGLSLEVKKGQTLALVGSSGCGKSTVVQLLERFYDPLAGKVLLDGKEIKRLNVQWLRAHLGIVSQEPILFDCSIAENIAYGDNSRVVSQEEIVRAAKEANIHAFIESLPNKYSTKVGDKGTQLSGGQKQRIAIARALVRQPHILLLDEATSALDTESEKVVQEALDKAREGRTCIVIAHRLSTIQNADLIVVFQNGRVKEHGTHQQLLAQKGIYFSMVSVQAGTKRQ

One may read the inhibition as the relative decrease from the control value, in per cent. As a reminder, the remaining activity is the signal under treatment as a percentage of the control signal. Turning to `C=C(C)[C@H]1Cc2c(ccc3c2O[C@@H]2COc4cc(OC)c(OC)cc4[C@@H]2C3=O)O1`, the fluorescence slope change in [1] was 63.7% (active). Besides, the inhibition was 5.88% in assay [2] and -1% (inactive) in assay [8]. In addition, in assay [3], the rescue above control was 0. Also, the glutamate uptake change in assay [4] is -44.7%. For the same molecule, the inclusion score in assay [5] came to 2. Moreover, in [6], the aggregation suppression score was 0.895. Further, in [7], the period change is -1.31 h (inactive). The fluorescence ratio (interference) in [9] is 1 (inactive). Besides, the remaining activity in assay [10] was 78.1% (inactive). For the same molecule, the call in assay [11] was inactive.
Consider `NCC(O)c1ccc(O)cc1` (centres undefined), for which the inhibition in assay [2] was -11.8%; in assay [8], -4% (inactive). The same molecule displayed a rescue above control in [3] of -6.97. Further, in assay [4], the glutamate uptake change was -13.3%. The molecule further had an inclusion score in assay [5] of 2. The aggregation suppression score in assay [6] was 0.97. Besides, the period change in [7] was -0.025 h (inactive). Moreover, in assay [12], the survival is 5.08 (inactive). In addition, in assay [9], the fluorescence ratio (interference) was 1 (inactive). Moreover, in [11], the result was inactive.
`C[C@@H]1C[C@@H]([C@H](O)CC2CC(=O)NC(=O)C2)C(=O)[C@@H](C)C1`: the fluorescence slope change in [1] is 14.9% (inactive). Also, in assay [2], the inhibition is 22.7%. The molecule also gave a rescue above control in assay [3] of -0.63. Further, the glutamate uptake change in assay [4] was -43.8%. Besides, in assay [6], the aggregation suppression score was determined as 0.0281. Further, the survival in assay [12] is 0.417 (inactive).
Consider `COc1ccc(C(CN(C)C)C2(O)CCCCC2)cc1` (centres undefined), for which the inhibition in assay [8] was -1% (inactive). For the same molecule, in assay [9], the fluorescence ratio (interference) was 1.1 (inactive). In addition, in assay [13], the mean signal was 261 (inactive). For the same molecule, the result in assay [11] was inactive. The log fold change Tl+ flux in the assay on F380Y was 0.00861 (inactive); in the assay on F380Y/beta2Delta, -0.0103 (inactive); in assay [14], -0.00535 (inactive); in the assay with R275C, -0.109 (inactive); in the assay with R275C/beta1, 0.0103 (inactive); with R275C/beta2Delta, -0.0272 (inactive). Moreover, the log fold change Tl+ flux in the assay on R275C/Slo1WT/beta2 was 0.0327 (inactive).
On to `CN1C(=O)CCS(=O)(=O)C1c1ccc(Cl)cc1` (centres undefined), for which the fluorescence slope change in assay [1] was 29.1% (inactive). Further, the inhibition in [2] was 11.3%; in assay [8], 0% (inactive). This molecule also showed a rescue above control in assay [3] of 10. The glutamate uptake change in assay [4] came to 3.58%. Further, the inclusion score in assay [5] is 2. This molecule also yielded an aggregation suppression score in [6] of 1.17. For the same molecule, the period change in assay [7] is 0.08 h (inactive). Also, the survival in [12] is 8 (inactive). In addition, the fluorescence ratio (interference) in [9] is 1 (inactive). The remaining activity in assay [10] is 93.8% (inactive). Also, the outcome in assay [11] was inactive.
With `COC(=O)C1=CCCN(C)C1`, the figures for the inhibition in assay [2] and in assay [8] were 15.1% and 0% (inactive), respectively. In assay [3], this molecule had a rescue above control of 4.32. Also, in assay [4], the glutamate uptake change worked out at 13.8%. The inclusion score in assay [5] was 2. The aggregation suppression score in assay [6] came to 1.35. The period change in assay [7] is -0.175 h (inactive). The survival in [12] is 7.67 (inactive). In addition, in [9], the fluorescence ratio (interference) was 1 (inactive). The remaining activity in assay [10] is 111% (inactive). The outcome in [11] was inactive.
`O=P1(N(CCCl)CCCl)NCCCO1` (centres undefined): the inhibition in assay [2] was -14.8%; in [8], -3% (inactive). For the same molecule, the rescue above control in assay [3] was -5.6. Also, the glutamate uptake change in assay [4] is -7.13%. In addition, the inclusion score in assay [5] was 2. The same molecule gave an aggregation suppression score in assay [6] of 1.14. In assay [7], the period change is 0.185 h (inactive). In addition, the fluorescence ratio (interference) in assay [9] was 1 (inactive). In addition, in [13], the mean signal was 262 (inactive). For the same molecule, the remaining activity in assay [10] was 112% (inactive). Further, the result in assay [11] was inactive. In addition, the log fold change Tl+ flux was -0.0772 (inactive) in the assay on F380Y; -0.037 (inactive) in the assay on F380Y/beta2Delta; 0.0114 (inactive) in assay [14]; -0.0233 (inactive) in the assay on R275C; 0.00892 (inactive) in the assay on R275C/beta1; -0.0421 (inactive) with R275C/beta2Delta. Besides, the log fold change Tl+ flux with R275C/Slo1WT/beta2 was 0.011 (inactive).
